PubChem BioAssay AID900 (National Center for Advancing Translational Sciences (NCATS), 2007)
“And” between values parts separate entries of the source, which are not always exact repeats. Equal values may be shown once. About 20 (0.03%) of roughly 75,000 compounds were called active. Roughly 1% stayed inconclusive and do not appear here. The call rests on the fitted dose curve; in most records, active means well fitted inhibition curve with a large enough effect; inconclusive means small, poorly fitted or top-dose-only effect; inactive means flat fitted curve, though single readings scatter. A selection follows.

target: Caspase-1 (Homo sapiens) (UniProt P29466); experiment: qHTS Assay for Allosteric/Competitive Inhibitors of Caspase-1; conditions: Caspase-1 enzyme, Ac-WEHD-AFC fluorogenic rate; series mostly up to 57.5 µM;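 further: plate controls were vehicle for no effect and no substrate for full effect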
Description: NIH Molecular Libraries Screening Centers Network [MLSCN]
NIH Chemical Genomics Center [NCGC]
PI Name: Dr. James Wells,
Dr. Enrique Perez-Paya, Dr.Janice Williams, Dr. Dennis Wolan, a person
The caspases (Cysteine Aspartyl Protease) comprise a related family of 14 dimeric proteases that are critical mediators of apoptosis (programmed cell death) and inflammation. The caspases represent an important class of drug targets for stroke, ischemia, cancer and inflammatory diseases. […] One goal of this project was to identify compounds that act as allosteric inhibitors via stabilizing the procaspase form of the enzyme. Previous work in Well's laboratory has shown that such allosteric inhibitors can be identified and these act by binding at the dimer interface of enzyme (Hardy, Lam et al., 2004).
The biochemical assay was configured using purified caspase 1 at a high enzyme concentration to promote formation of the homodimers and thus facilitate the identification of allosteric inhibitors. The overall goal was to identify reversible inhibitors with better drug-like properties than the currently available set of aspartyl-containing peptidomimetics that covalently bind the active site. Caspase 1 was assayed using the profluorescent substrate Ac-WEHD-AFC. After initiation of the assay with substrate the plates were rapidly read using an automated robotic system (Kalypsys, Inc.) to maintain consistent timing. A kinetic mode of detection was used where the initial rate was collected (estimated final product formation was ~10%). Compounds were screened as a concentration-titration series that ranged from 57 uM to 0.7 nM. Below is the protocol used for caspase 1.
NCGC Assay Protocol Summary:
Caspase 1 was prepared in buffer (50 mM HEPES pH 7.5, 50 mM KCl, 200 mM NaCl, 10 mM DTT, 0.1% CHAPS) at a concentration of 66.6 nM and 3 uL was dispensed to all wells using black solid Kalypsys 1536-well plates. 20 nL of DMSO containing compounds was added using a pin-tool (Kalypsys Inc.) to columns 5-48. Then 20 nL of DMSO solution from a control plate was added to columns 1-4. Controls were: Column 1, 16 point titration with each concentration in duplicate (1:1 dilutions in DMSO; final starting concentration was 57 uM) of the caspase 1 inhibitor Ac-WEHD-CHO (Alexis Biochemicals); Column 2, a 16 point titration with each concentration in duplicate of the free AFC fluorophore prepared in DMSO (Alexis Biochemicals), final starting was 40 uM; Column 3 neutral (DMSO only) control; Column 4: DMSO alone, to serve as a negative control (no substrate was added). Then 1 uL of 20 uM the substrate Ac-WEHD-AFC (Alexis Biochemicals) prepared in the same buffer was dispensed to all wells except columns 2 and 4 and the plates were immediately transferred (< 1 min) to the Viewlux. The plates were then exposed using 405 nm excitation/520 nm emission filters for 4 sec and read at 20 sec intervals for 3 min. Final enzyme concentration was 50 nM and the final substrate concentration was 5 uM.
Concentration-response curves were fitted to the data calculated from slope of the linear regression of fluorescent intensity versus time (the rate). The concentration-effect curves were then classified based on curve quality (r2), response magnitude and degree of measured activity. […] Inconclusive compounds had appreciable concentration-dependent effects on both the measured rate and the interpolated basal fluorescence intensity at the start of the reaction but where the basal fluorescent intensity was marginal (e.g. < 10-fold). Inconclusive compounds also encompass highly fluorescent compounds (>100-fold increases in fluorescent intensities values relative to controls) where artificial concentration-dependent decreases in the rate occurred at high compound concentrations due to fluorescent interferences.
Keywords: Caspase 1, proteases, profluorescent, MLSMR, MLSCN, NIH Roadmap, qHTS, NCGC

Activity change, negative = inhibition, inactive:
O=C(Oc1cc(OC(=O)c2ccccc2)c2c(c1)OC(c1ccc(OC(=O)c3ccccc3)c(OC(=O)c3ccccc3)c1)[C@@H](OC(=O)c1ccccc1)C2)c1ccccc1 (stereo partly drawn), O=C(/C(=N\O)n1cncn1)c1ccc(Br)cc1Br, CCC1(C)CC(=O)NC1=O (stereo not drawn), Cc1c(S(=O)(=O)O)oc2c1C(=O)C(=O)c1c-2ccc2c1CCCC2(C)C, Cc1ccc(Cc2nc(-c3cccc(C)c3)no2)cc1, N#CCC(=O)NC(=O)NCC1CC1, CCCCC/C=C/C=C/C=O, Cc1noc(C)c1CSc1nnc2ccc3ccccc3n12, COc1ccc(/C=C/C(=O)c2ccc(OC)cc2O)cc1 -5.59% [at 11.5 µM], CCC(CCC(C)C1CCC2C3CC=C4CC(O)CC[C@@]4(C)C3CC[C@@]12C)C(C)C (stereo partly drawn), Nc1nc2nc(Cl)[nH]c2c(=O)[nH]1, COc1ccc(N2C(=O)C3CCCN3C2c2cccc(OC)c2)cc1 (stereo not drawn), COc1ccccc1OCCNCC(O)COc1cccc2[nH]c3ccccc3c12 (stereo not drawn), Clc1ccc(C2[C@H]3CN(CC4CCCCC4)[C@H](c4ccccc4)C34CC2(c2cccnc2)C4)cn1 (stereo partly drawn), COC1C[C@@H](O[C@@H]2C(C)C(=O)OC(C)C(C)C(O)C(C)C(=O)[C@@]3(CO3)CC(C)C(OC3OC(C)CC(N(C)C)C3O)C2C)OC(C)[C@@H]1O (stereo partly drawn), COc1ccc(C2C(C#N)=C(N)Oc3cc(N)ccc32)cc1OC (stereo not drawn), CO[C@@H]1COC(=O)[C@H](Cc2ccccc2)NC(=O)C/C=C\[C@@H](C)[C@H](OC)COC(=O)[C@@H](C)NC(=O)C/C=C\[C@H]1C 0.468% [at 11.5 µM] and -0.511% [at 11.5 µM], C=C(C)C1CC=C(CO)CC1 (stereo not drawn), C[C@@H]1O[C@@H](OC[C@H]2O[C@@H](Oc3c(-c4cccc(O)c4O)oc4cc(O)cc(O)c4c3=O)[C@H](O)[C@@H](O)[C@@H]2O)[C@H](O)[C@H](O)[C@H]1O, BrC1C(Br)C(Br)C(Br)C(Br)C1Br (stereo not drawn), CC1(C)OC(C(O)(c2ccccc2)c2ccccc2)C(C(O)(c2ccccc2)c2ccccc2)O1 (stereo not drawn) -8.99% [at 11.5 µM], CCOc1ccc(Cn2nnc(C(=O)NCc3ccccc3)c2N)cc1, CC1C(O)CC2C(C(=O)O)=CO[C@@H](O[C@H]3OC(CO)C(O)C(O)C3O)C21 (stereo partly drawn), Cc1cccc2c3c(ccc12)C1=C(C(=O)C3=O)C(C)CO1 (stereo not drawn), C[C@@H]1CC[C@H]2[C@H](C)[C@H]3[C@H](C[C@H]4[C@@H]5CC=C6C[C@@H](O)CC[C@@]6(C)[C@@H]5C[C@@H](O)[C@]34C)N2C1 -2.52% [at 11.5 µM], Cn1c(SCC(=O)N2CCOCC2)nnc1-c1ccc(NC(=O)c2ccccc2F)cc1, CC1CCCN(C(=O)c2ccc3c(c2)C(=O)N(CCC2=CCCCC2)C3=O)C1 (stereo not drawn), CC(C)c1ccc(NC(=O)NC2CCCCC2)cc1, Nc1nc2[nH]c(=O)c(=O)[nH]c2c(=O)[nH]1, COC(=O)[C@@H]1C[C@H]2CC[C@H](O)C[C@H]2N1Cc1ccc(N2CCN(C)CC2)cc1, CC1O[C@@H](Oc2c(-c3ccc(O)c(O)c3)oc3cc(O)cc(O)c3c2=O)C(O)C(O)C1O (stereo partly drawn), Cc1csc(-c2nc3ccccc3n2C)n1, Brc1cc(Br)c(Oc2cc(Br)c(Br)cc2Br)cc1Br, O=C(O)c1ccc(Cl)c(S(=O)(=O)Nc2ccccc2Cl)c1, CC(=O)OCC1OC(C#Cc2ccccc2Cl)C=CC1OC(C)=O (stereo not drawn) -0.455% [at 11.5 µM], C[C@@H]1/C=C\CC(=O)OC[C@H]2O[C@@H](C=C[C@@H]2O)[C@H](C)/C=C\CC(=O)OC[C@H]2O[C@H]1C=C[C@@H]2O 0.74% [at 11.5 µM], CC1CC[C@@]23CCC4(C)[C@@]5(C)CCC6C(C)(C)C(O)CC[C@@]6(C)C5C=C[C@@]4(OC2=O)C3C1C (stereo partly drawn), CC(C)C1=CC2=CC[C@@H]3[C@](C)(CO)CCC[C@]3(C)C2CC1 (stereo partly drawn), COc1ncnc2sc3c(c12)CCCC3, CN1CCC(CNC(=O)c2ccc(-n3c(=O)c(=O)[nH]c4ccccc43)cc2)CC1, O=C(O)[C@@H]1[C@@H](C(=O)O)[C@]23C[C@@]2(C(=O)O)[C@]2(C(=O)O)CCC3=C3CCCC312 -0.0959% [at 11.5 µM], CN(C)Cc1c(C#N)c2ccccc2n1C, COCc1nnc(NC(=O)CS(=O)(=O)Cc2ccccc2)s1, CC(C)=CC1C(C(=O)O)C1(C)C (stereo not drawn), CCC1=C(OC(=O)N(CC)CC)N2C(=O)OC(=NCC3CC3)[C@]2(C)[C@H]2C1=CC[C@H]1C(=O)N(CC(=O)OC)C(=O)[C@H]12, CN1CCc2nc(-c3ccccc3)c(-c3ccccc3)cc2C1 -1.85% [at 11.5 µM], CC1(C)SC2C(NC(=O)COc3ccccc3)C(=O)N2C1C(=O)O (stereo not drawn), O=c1ccc2cc(S(=O)(=O)N3CCN(c4ccccc4)CC3)ccc2o1, CCOC(=O)[C@]1(C(/C=C/c2ccco2)NC(=O)OC)CCCC1=O (stereo partly drawn) -4.71% [at 11.5 µM], Cc1cnc(CNc2nc(-c3cccnc3)nc3ccccc23)cn1, O=C(COc1ccccc1)NCCc1nc2ccccc2[nH]1, COc1ccc(CNc2ncncc2-c2ccccc2OC)c(OC)c1, CCC[C@@H]1C[C@@]1(CCC)C(NC(=O)c1ccc(-c2ccccc2)cc1)c1cccc(Cl)c1 (stereo partly drawn), Cc1cccc(-c2cc(=O)c3cc(C)ccc3o2)c1, COc1ccc(/C=C/NC(=O)c2ccc(OC)cc2)cc1 -1.51% [at 11.5 µM], O=C(CN1CCOCC1)Nc1cc(Cl)ccc1Cl, COC(=O)NC(c1ccccc1)[C@]1(C(C)=O)CCCC1=O (stereo partly drawn) 0.536% [at 11.5 µM], Cc1c2c(nc3ccccc13)-c1cccc(=O)n1C2, COc1ccc(C2CC(=O)c3c(O)cc(OC4OC(COC5OC(C)C(O)C(O)C5O)C(O)C(O)C4O)cc3O2)cc1O (stereo not drawn), CC(=O)/C(=N\N=C(N)N)c1ccccc1 -1.52% [at 11.5 µM], C[C@]12C=CC(=O)C=C1CC[C@@H]1[C@@H]2C(=O)C[C@@]2(C)[C@H]1CC[C@]2(O)C(=O)CO, CC1=C(/C=C/C(C)=C/C=C/C(C)=C/C=C/C=C(C)/C=C/C=C(C)/C=C/C2=C(C)CCCC2(C)C)C(C)(C)CCC1, O=C1[C@H]2[C@H]3[C@H](O)[C@H](O)C/C(=N/OCc4ccccc4)[C@H]3CC[C@@H]2C(=O)N1Cc1ccccc1 -0.986% [at 11.5 µM], COC(=O)[C@@H]1C[C@@]2(O)[C@H](O)[C@H](O)[C@H](O)C[C@H]2N1Cc1ccc(C(C)(C)C)cc1, CC1(C)C(=O)C2(CCCCC2)C(=O)OC1c1cccs1 (stereo not drawn), CCOc1ccccc1C1NC(=O)NC(C)=C1C(=O)OCc1ccco1 (stereo not drawn), CN(C)c1cc2c(Nc3ccc4c(cnn4Cc4ccccc4)c3)ncnc2cn1, O=C(NCCN=C1NS(=O)(=O)c2ccccc21)c1ccc(S(=O)(=O)N2CCOCC2)cc1, CC1CCCCN1CCCNC(=O)c1ccc(-n2c(=O)c(=O)[nH]c3ccccc32)cc1 (stereo not drawn), Nc1ncnc2c1ncn2C1CC(O)C(CO)O1 (stereo not drawn), Cc1nnc(N(Cc2ccco2)C(=O)c2ccno2)s1, Cc1cc(Cl)ccc1N1C(=O)CC(SCCC(=O)O)C1=O (stereo not drawn), Cc1cc(C(=O)N2CCN(c3ccccn3)CC2)c(C)o1, CC(=O)OC1CCC2(O)CC1(C)CCC1C2CC1(C)C (stereo not drawn), O=S(=O)(c1ccccc1)N1CCC2(CC1)CN(Cc1nccs1)C2, COc1ccc2c3c1OC1CC(O)C=C[C@@]31CCN(C)C2 (stereo partly drawn), COc1c2c(cc3occ(-c4ccc5c(c4)OCO5)c(=O)c13)OC(C)(C)C=C2, Cc1cc(C(=O)COC(=O)c2cccs2)c(C)n1-c1c(C)n(C)n(-c2ccccc2)c1=O, CC(C)CO, CC1(C)OC2CC(=O)OC[C@@]23C1CC(=O)[C@]1(C)C3CC[C@@]2(C)C(c3ccoc3)OC(=O)C3O[C@@]321 (stereo partly drawn), O=C(NCCSc1ccccc1)c1ccco1, CN1CC(=O)N=C1N, COc1cc(OC)c2c(c1Cl)OC1(C2=O)C(O)=CC(=O)CC1C (stereo not drawn), O=C1OC(C(O)CO)C(O)=C1O (stereo not drawn), COC(=O)[C@@]1(Cc2ccccc2)[C@H]2c3cc(C(=O)N(C)C)n(CCSCCO)c3C[C@H]2CN1C(=O)c1ccccc1, C=C1C(=O)C23C(O)C1CCC2[C@]12COC3(O)C(O)C1C(C)(C)CC[C@H]2O (stereo partly drawn), Oc1ccc2ccccc2c1C=NCc1c(O)ccc2ccccc12 -2.14% [at 11.5 µM], Cc1cn(COC/C=C/c2ccccc2)c(=O)[nH]c1=O, CC(C)=CCC/C(C)=C/CC/C(C)=C/CC/C(C)=C/CO, CCc1c(C)c2c(C)[nH]nc2oc1=O, CCCC[C@@H]1C[C@H]1C(NC(=O)c1ccc(-c2ccccc2)cc1)c1ccc(-c2ccccc2)cc1 (stereo partly drawn), Cc1c(C(=O)OCc2cc(=O)n3cc(Br)ccc3n2)oc2ccccc12, FC(F)(F)c1ccc(CN2C[C@@H]3C(c4ccccc4)C4(c5ccccc5)CC3(C4)[C@H]2c2ccccc2)cc1 (stereo partly drawn)
